Test results: the supplement of paper PMC10849652
About 8,800 targets were measured; listed, in parts, are those with a hit and a random draw of the rest. About 0.5% of all pairs of compound and target were hits. Unmarked numbers belong to inactive results.

Key:
Experiment in all cases: log2 fold change, soluble protein after heating vs DMSO (PISA); higher = thermal stabilisation; K562 lysate, 10 uM; active = over 0.2 and 3.5 SD of the protein, either way, in both replicates (recomputed)
lapatinib = compound: CS(=O)(=O)CCNCc1ccc(-c2ccc3ncnc(Nc4ccc(OCc5cccc(F)c5)c(Cl)c4)c3c2)o1 [lapatinib]
In short: (§1)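 Log-two fold change in thermal stability relative to solvent controls is reported from duplicates. For each sample, crude K562 extract from dounce-homogenised pellets in PBS pH 7.4 with 1 mM MgCl2, at 1 mg/mL protein, was treated with 10 μM compound for 30 min. Aliquots heated for 3 min across 48°C-58°C were pooled, brought to 0.5% NP-40 at 4°C and cleared at 21,000xg for 90 min. The supernatant was quantified by TMTpro 16plex LC-MS/MS with channel sums equalised.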

pictilisib = compound: CS(=O)(=O)N1CCN(Cc2cc3nc(-c4cccc5[nH]ncc45)nc(N4CCOCC4)c3s2)CC1 [pictilisib]
In short: as §1

crizotinib = compound: C[C@@H](Oc1cc(-c2cnn(C3CCNCC3)c2)cnc1N)c1c(Cl)ccc(F)c1Cl [crizotinib]
In short: as §1

[1] = compound: C[C@H](C1=CC=C(C=C1)C(=O)NC2=C3C=CNC3=NC=C2)N
In short: as §1

duvelisib = compound: C[C@H](Nc1ncnc2nc[nH]c12)c1cc2cccc(Cl)c2c(=O)n1-c1ccccc1 [duvelisib]
In short: as §1

gandotinib = compound: Cc1cc(Nc2cc(CN3CCOCC3)c3nc(C)c(Cc4ccc(Cl)cc4F)n3n2)n[nH]1 [gandotinib]
In short: as §1

tozasertib = compound: Cc1cc(Nc2cc(N3CCN(C)CC3)nc(Sc3ccc(NC(=O)C4CC4)cc3)n2)n[nH]1 [tozasertib]
In short: as §1

doramapimod = compound: Cc1ccc(-n2nc(C(C)(C)C)cc2NC(=O)Nc2ccc(OCCN3CCOCC3)c3ccccc23)cc1 [doramapimod]
In short: as §1

bafetinib = compound: Cc1ccc(NC(=O)c2ccc(CN3CC[C@H](N(C)C)C3)c(C(F)(F)F)c2)cc1Nc1nccc(-c2cncnc2)n1 [bafetinib]
In short: as §1

[2] = compound: Cc1cccc(CC(=O)N2CCc3c2ccc(-c2cn(C)c4ncnc(N)c24)c3F)n1
In short: as §1

Chain of UniProt Q9BXP5 (Q9BXP5 whole entry, looked up): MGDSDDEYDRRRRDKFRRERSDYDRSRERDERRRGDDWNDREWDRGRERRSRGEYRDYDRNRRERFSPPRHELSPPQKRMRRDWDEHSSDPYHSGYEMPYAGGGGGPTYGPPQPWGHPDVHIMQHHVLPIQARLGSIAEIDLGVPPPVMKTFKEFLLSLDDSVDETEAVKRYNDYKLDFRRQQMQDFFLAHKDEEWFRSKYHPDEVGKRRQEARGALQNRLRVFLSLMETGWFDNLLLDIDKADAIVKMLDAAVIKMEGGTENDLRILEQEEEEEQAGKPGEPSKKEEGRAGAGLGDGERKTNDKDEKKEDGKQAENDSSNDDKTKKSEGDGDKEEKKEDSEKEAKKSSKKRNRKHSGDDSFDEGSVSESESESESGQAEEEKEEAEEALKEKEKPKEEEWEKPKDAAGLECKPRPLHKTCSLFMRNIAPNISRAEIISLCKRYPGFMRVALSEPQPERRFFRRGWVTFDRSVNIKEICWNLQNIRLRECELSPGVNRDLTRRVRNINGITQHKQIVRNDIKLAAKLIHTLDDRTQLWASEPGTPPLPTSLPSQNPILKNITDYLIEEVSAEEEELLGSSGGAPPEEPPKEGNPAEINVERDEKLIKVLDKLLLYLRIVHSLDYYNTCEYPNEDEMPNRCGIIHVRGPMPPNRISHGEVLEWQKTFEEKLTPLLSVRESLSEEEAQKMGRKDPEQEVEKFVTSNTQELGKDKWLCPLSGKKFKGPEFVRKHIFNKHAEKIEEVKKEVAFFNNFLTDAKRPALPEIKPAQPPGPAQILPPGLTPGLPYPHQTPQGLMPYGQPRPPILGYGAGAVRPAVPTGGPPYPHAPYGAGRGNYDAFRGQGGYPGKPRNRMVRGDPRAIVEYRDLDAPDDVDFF
Chain of UniProt Q15633 (Q15633 whole entry, looked up): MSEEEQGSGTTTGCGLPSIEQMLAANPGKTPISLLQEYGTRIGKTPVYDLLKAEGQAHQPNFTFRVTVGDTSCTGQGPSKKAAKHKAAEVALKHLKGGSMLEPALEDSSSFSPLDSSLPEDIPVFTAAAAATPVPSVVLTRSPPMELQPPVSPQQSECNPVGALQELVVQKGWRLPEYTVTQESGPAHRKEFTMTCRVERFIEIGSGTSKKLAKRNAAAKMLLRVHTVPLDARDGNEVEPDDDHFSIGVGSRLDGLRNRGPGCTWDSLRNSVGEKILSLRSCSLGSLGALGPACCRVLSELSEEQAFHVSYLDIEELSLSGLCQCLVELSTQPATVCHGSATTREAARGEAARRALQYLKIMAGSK
Chain of UniProt Q9UMZ2 (Q9UMZ2 whole entry, looked up): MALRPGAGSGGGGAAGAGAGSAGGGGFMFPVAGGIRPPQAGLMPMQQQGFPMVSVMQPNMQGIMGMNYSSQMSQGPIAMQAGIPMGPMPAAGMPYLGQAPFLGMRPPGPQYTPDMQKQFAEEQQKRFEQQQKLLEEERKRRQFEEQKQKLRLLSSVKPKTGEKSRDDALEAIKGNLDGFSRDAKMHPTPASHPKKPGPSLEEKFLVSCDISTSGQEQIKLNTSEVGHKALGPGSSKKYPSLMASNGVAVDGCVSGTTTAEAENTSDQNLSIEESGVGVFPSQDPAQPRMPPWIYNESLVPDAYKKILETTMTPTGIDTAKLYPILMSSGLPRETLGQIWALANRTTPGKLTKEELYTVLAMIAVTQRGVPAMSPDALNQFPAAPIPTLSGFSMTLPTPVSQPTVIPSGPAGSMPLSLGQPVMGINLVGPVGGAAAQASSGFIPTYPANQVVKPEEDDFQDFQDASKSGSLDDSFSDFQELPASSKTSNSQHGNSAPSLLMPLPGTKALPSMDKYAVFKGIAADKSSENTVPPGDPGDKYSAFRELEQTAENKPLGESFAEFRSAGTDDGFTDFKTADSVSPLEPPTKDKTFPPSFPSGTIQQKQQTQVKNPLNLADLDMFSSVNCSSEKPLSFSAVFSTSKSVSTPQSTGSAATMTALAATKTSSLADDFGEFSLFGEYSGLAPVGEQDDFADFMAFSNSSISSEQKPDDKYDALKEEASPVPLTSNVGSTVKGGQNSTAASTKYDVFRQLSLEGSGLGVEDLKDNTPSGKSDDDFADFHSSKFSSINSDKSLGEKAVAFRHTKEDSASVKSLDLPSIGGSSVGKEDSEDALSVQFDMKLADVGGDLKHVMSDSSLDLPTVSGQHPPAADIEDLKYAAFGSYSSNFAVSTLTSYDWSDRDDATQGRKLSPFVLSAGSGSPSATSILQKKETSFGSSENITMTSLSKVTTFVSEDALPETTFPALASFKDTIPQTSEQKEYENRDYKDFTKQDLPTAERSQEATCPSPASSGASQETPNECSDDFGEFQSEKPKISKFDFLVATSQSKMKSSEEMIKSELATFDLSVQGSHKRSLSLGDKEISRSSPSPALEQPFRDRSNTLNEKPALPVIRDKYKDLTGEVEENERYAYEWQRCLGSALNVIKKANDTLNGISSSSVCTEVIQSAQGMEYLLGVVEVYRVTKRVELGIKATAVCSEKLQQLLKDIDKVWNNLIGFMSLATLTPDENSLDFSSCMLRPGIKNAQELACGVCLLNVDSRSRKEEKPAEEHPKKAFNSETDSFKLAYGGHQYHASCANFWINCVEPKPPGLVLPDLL
Chain of UniProt Q13586 (Q13586 whole entry, looked up): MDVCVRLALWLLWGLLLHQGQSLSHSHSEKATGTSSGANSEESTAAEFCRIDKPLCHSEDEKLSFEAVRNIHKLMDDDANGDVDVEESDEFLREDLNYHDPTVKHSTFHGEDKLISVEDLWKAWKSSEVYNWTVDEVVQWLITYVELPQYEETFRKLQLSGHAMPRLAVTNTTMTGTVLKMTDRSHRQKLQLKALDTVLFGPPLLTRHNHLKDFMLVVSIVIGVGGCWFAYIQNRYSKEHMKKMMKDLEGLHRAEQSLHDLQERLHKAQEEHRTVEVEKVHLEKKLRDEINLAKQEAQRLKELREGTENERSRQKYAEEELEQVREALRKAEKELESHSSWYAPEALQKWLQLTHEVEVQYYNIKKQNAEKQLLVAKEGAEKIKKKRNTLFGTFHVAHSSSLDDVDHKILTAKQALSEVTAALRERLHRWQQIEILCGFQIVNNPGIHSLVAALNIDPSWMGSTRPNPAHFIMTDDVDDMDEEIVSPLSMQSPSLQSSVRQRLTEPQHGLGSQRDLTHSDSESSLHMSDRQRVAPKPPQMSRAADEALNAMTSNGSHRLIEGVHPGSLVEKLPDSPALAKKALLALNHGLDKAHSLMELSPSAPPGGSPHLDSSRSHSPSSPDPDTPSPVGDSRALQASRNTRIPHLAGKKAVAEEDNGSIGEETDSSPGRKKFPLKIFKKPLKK
Chain of UniProt Q99961 (Q99961 whole entry, looked up): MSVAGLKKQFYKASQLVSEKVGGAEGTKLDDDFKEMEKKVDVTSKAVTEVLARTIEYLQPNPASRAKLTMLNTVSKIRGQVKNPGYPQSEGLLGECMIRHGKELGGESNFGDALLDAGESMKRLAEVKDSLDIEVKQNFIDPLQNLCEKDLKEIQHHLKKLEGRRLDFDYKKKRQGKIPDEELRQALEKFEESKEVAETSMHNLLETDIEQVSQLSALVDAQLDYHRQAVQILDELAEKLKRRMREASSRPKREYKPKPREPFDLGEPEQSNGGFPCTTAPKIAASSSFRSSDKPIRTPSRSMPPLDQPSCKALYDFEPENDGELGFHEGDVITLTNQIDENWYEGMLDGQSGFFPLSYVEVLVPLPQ
Chain of UniProt Q01650 (Q01650 whole entry, looked up): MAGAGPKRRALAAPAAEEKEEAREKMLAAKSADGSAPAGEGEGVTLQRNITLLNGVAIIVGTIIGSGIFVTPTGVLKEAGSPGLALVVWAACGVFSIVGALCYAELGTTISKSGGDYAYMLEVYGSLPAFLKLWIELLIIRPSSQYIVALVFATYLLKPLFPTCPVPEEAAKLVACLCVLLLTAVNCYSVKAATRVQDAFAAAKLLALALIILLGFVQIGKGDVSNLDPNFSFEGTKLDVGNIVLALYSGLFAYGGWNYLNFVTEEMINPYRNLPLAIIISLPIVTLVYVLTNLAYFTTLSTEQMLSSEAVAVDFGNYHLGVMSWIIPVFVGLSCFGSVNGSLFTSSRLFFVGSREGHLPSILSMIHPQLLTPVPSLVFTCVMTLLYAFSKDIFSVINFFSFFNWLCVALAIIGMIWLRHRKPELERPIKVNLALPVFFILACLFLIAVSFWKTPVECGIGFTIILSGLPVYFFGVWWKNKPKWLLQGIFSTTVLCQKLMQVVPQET
Chain of UniProt Q9H2V7 (Q9H2V7 whole entry, looked up): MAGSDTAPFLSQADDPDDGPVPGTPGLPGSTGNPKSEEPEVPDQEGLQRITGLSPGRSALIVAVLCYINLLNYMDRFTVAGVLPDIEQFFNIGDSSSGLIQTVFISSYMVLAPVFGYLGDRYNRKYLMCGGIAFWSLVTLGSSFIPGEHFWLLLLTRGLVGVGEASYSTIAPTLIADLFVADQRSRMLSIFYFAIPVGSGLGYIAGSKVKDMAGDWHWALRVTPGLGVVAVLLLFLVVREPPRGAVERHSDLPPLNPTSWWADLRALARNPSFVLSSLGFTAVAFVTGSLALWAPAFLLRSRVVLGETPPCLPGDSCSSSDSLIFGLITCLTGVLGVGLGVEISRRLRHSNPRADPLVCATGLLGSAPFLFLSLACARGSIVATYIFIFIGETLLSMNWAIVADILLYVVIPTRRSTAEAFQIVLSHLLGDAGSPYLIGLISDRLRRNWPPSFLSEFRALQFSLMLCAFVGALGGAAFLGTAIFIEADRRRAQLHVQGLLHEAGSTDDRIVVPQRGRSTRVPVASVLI
Chain of UniProt P62316 (P62316 whole entry, looked up): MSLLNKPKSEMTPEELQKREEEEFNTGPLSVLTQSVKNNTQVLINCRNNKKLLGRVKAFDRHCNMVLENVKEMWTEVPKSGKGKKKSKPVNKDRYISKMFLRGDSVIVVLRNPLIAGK
Chain of UniProt O95926 (O95926 whole entry, looked up): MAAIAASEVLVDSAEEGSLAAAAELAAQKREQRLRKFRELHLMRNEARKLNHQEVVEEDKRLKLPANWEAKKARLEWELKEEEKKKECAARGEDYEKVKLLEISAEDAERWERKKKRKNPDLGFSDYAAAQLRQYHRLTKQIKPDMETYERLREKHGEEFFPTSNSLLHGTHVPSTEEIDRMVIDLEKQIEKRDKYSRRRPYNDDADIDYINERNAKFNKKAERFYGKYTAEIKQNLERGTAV

Target	log2 fold change (lapatinib)	log2 fold change (pictilisib)	log2 fold change (crizotinib)	log2 fold change [1]	log2 fold change (duvelisib)	log2 fold change (gandotinib)	log2 fold change (tozasertib)	log2 fold change (doramapimod)	log2 fold change (bafetinib)	log2 fold change [2]
SMG1 (UniProt Q96Q15)	-0.025	-0.05	-0.019	0.002	0.003	-0.105	0.024	0.015	-0.057	0.049
SYF2 (UniProt O95926)	0.026	0.003	-0.008	-0.023	-0.144	0.055	-0.066	0.04	-0.026	-0.016
SLC25A25 isoform 3 (UniProt Q6KCM7)	-0.004	0.021	-0.039	0.013	-0.014	-0.047	0	0.015	0.013	0.043
STK38 (UniProt Q15208)	-0.024	0.061	0.001	0.017	0.017	0.159	0.029	-0.001	-0.104	-0.071
SLC25A32 (UniProt Q9H2D1)	-0.032	-0.005	-0.017	-0.151	-0.014	0.098	-0.038	-0.019	-0.022	0.1
TAF6L (UniProt Q9Y6J9)	-0.044	-0.091	0.035	0.037	0.024	-0.042	0.017	-0.019	-0.009	0.028
SRRT (UniProt Q9BXP5)	0.005	-0.029	-0.055	0.059	-0.007	-0.072	0.032	0.066	-0.023	-0.018
SH3GL1 (UniProt Q99961)	0.013	0.005	-0.017	0.028	0.023	0.009	0.013	0.025	-0.001	-0.063
SMARCA4 (UniProt P51532)	-0.029	-0.008	-0.01	-0.009	-0.003	-0.022	0.012	0.008	-0.008	0.054
TARBP2 (UniProt Q15633)	0.035	-0.098	-0.092	0.001	0.07	-0.08	-0.057	0.028	-0.028	0.022
SLC12A6 (UniProt Q9UHW9)	0.037	-0.046	-0.025	0.008	0.015	-0.028	-0.002	0.027	-0.011	0.034
SYNRG (UniProt Q9UMZ2)	0.022	-0.016	0.016	0.043	-0.041	-0.037	0.024	-0.023	-0.032	-0.044
SLC38A1 (UniProt Q9H2H9)	-0.008	-0.01	-0.064	-0.218	0.048	0.096	0.026	-0.009	0.003	0.095
SND1 (UniProt Q7KZF4)	-0.008	-0.012	-0.034	0.077	0.008	-0.108	0	0.034	-0.028	-0.009
SHKBP1 (UniProt Q8TBC3)	-0.027	-0.045	-0.009	-0.045	0.055	0.034	-0.009	0.005	-0.04	0.055
SLC39A11 (UniProt Q8N1S5)	-0.054	0.081	0.081	-0.097	-0.002	0.1	0.178	-0.139	0.022	0.013
SNRPD2 (UniProt P62316)	0.017	-0.01	0.016	-0.055	0.018	0.057	-0.014	-0.009	0.078	0.052
SRSF7 (UniProt Q16629)	-0.061	0.075	0.084	-0.218 (active)	0.058	0	0.036	-0.01	0.05	0.194
SLC25A17 (UniProt O43808)	-0.033	0.015	-0.052	-0.303 (active)	0.029	0.072	-0.069	0.007	-0.066	0.085
SPG11 (UniProt Q96JI7)	-0.163	-0.021	-0.102	-0.049	0.048	0	0.047	0.024	0.138	-0.009
SLC20A1 (UniProt Q8WUM9)	-0.002	-0.065	-0.009	0.016	0.038	-0.016	-0.006	0.042	-0.075	-0.013
SOAT1 (UniProt P35610)	0.027	-0.004	-0.022	-0.079	-0.016	0.005	0.009	0.157	0.029	0.141
SPNS1 (UniProt Q9H2V7)	0.025	-0.038	-0.004	-0.042	0.04	0.032	-0.073	0.014	-0.054	0.052
SNCA (UniProt P37840)	0.137	-0.014	0.127	-0.101	-0.005	0.456 (active)	0.016	0.196	0.098	0.073
SLC7A5 (UniProt Q01650)	-0.004	0.026	-0.069	-0.308 (active)	0.051	0.201 (active)	-0.012	0.019	0.046	0.129
STIM1 (UniProt Q13586)	-0.056	-0.028	-0.053	0.145	-0.007	-0.095	0.032	0.044	-0.056	-0.037
TARBP1 (UniProt Q13395)	-0.009	0.007	-0.122	0.017	-0.034	-0.124	0.098	-0.022	-0.044	0.079
